Results taken from PubChem BioAssay (NCI).
Compounds without any hit were thinned out: in the full panel of roughly 79,000, 15% have a hit. Active and inactive are the calls of the source. No stated cut-off is given here; in the data, active means growth inhibition above about 70%; inactive means the rest.

Tests used:
[1] = NCI Yeast Anticancer Drug Screen. Data for the rad52 strain (AID 147);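 further: 0% = growth of vehicle-treated control cultures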; settings: S. cerevisiae rad52 mutant growth inhibition, stronger effect = higher value
Summary of the method: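 Read-out: growth inhibition versus vehicle-treated controls. Cells were a DNA repair-deficient yeast strain treated with compounds.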

[2] = NCI Yeast Anticancer Drug Screen. Data for the wt1 strain (AID 149);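 further: 0% = growth of vehicle-treated wt1 cultures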; settings: S. cerevisiae wt1 strain (SPY 50644) growth inhibition, stronger effect = higher value
Summary of the method: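 wt1 yeast, compound-treated; % growth inhibition vs vehicle control.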

[3] = NCI Yeast Anticancer Drug Screen. Data for the rad50EPP+ strain (AID 151);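 further: 0% = growth of vehicle-treated control cultures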; settings: S. cerevisiae rad50 mutant strain, stronger effect = higher value
Summary of the method: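 Growth inhibition read against vehicle controls in rad50EPP+ yeast, a strain altered in DNA damage repair, after compound exposure.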

[4] = NCI Yeast Anticancer Drug Screen. Data for the mgt1 strain (AID 153); settings: S. cerevisiae mgt1 mutant growth inhibition, stronger effect = higher value
Summary of the method: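 mgt1 yeast grown with test compound; read-out is growth inhibition versus vehicle-treated cultures.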

[5] = NCI Yeast Anticancer Drug Screen. Data for the rad50 strain (AID 155);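 further: 0% = growth of vehicle-only cultures of the same strain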; settings: S. cerevisiae rad50 strain growth inhibition, stronger effect = higher value
Summary of the method: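 Genetically altered yeast (DNA repair pathway); compound treatment; growth inhibition vs vehicle ctrl.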

[6] = NCI Yeast Anticancer Drug Screen. Data for the mec2-1 strain (AID 157); settings: S. cerevisiae mec2-1 strain, stronger effect = higher value
Summary of the method: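 Yeast mec2-1 mutant treated with compound. Readout: growth inhibition vs vehicle controls.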

[7] = NCI Yeast Anticancer Drug Screen. Data for the rad14 strain (AID 159);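 further: 0% = growth of vehicle-treated control cultures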; settings: S. cerevisiae rad14 strain growth inhibition, stronger effect = higher value
Summary of the method: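 Test compounds were applied to a repair-deficient yeast strain. Its growth was then compared with that of cultures given vehicle alone, and inhibition was expressed relative to those controls.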

[8] = NCI Yeast Anticancer Drug Screen. Data for the sgs1 mgt1 strain (AID 161);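 further: 0% = growth of cultures given vehicle only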; settings: S. cerevisiae sgs1 mgt1 strain, stronger effect = higher value
Summary of the method: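 Genetically altered yeast, compound exposure, growth inhibition relative to vehicle.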

[9] = NCI Yeast Anticancer Drug Screen. Data for the CLN2oe strain (AID 163);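 further: 0% = growth of vehicle-only control cultures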; settings: S. cerevisiae CLN2oe strain, stronger effect = higher value
Summary of the method: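 Read-out: yeast growth inhibition, expressed relative to vehicle-only controls. The strain bears an engineered cell-cycle alteration.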

[10] = NCI Yeast Anticancer Drug Screen. Data for the cln2 rad14 strain (AID 165);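 further: 0% = growth equal to vehicle treated cultures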; settings: S. cerevisiae cln2 rad14 strain, stronger effect = higher value
Summary of the method: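 cln2 rad14 yeast strain; compound exposure; growth inhibition read vs vehicle controls.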

[11] = NCI Yeast Anticancer Drug Screen. Data for the bub3 strain (AID 167); settings: S. cerevisiae bub3 mutant strain, stronger effect = higher value
Summary of the method: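 Yeast carrying a defined mutation is treated with each compound, and growth is compared with that of vehicle-exposed cells to give inhibition.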

[12] = NCI Yeast Anticancer Drug Screen. Data for the wt2 strain (AID 169);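 further: 0% = growth of vehicle-treated yeast cultures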; settings: S. cerevisiae wt2 strain growth inhibition, stronger effect = higher value
Summary of the method: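 Read-out: growth inhibition versus vehicle-treated control cultures after compound exposure of the yeast strain.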

[13] = NCI Yeast Anticancer Drug Screen. Data for the mlh1 strain (AID 171);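 further: 0% = growth of vehicle-treated control cultures of the same strain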; settings: S. cerevisiae mlh1 strain growth inhibition, stronger effect = higher value
Summary of the method: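 Read-out: growth inhibition versus vehicle controls. Strain: engineered yeast with a defined DNA repair or cell cycle defect, compound-treated.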

[14] = NCI Yeast Anticancer Drug Screen. Data for the sgs1 strain (AID 173);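 further: 0% = growth of vehicle-only control cultures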; settings: S. cerevisiae sgs1 mutant, stronger effect = higher value
Summary of the method: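 Read-out: yeast growth inhibition relative to vehicle controls, following compound exposure of a strain with a defined DNA repair/cell cycle alteration.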

[15] = NCI Yeast Anticancer Drug Screen. Data for the mlh1 rad18 strain (AID 175); settings: S. cerevisiae mlh1 rad18 strain growth inhibition, stronger effect = higher value
Summary of the method: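 Yeast w/ defined DNA-repair lesions; compound exposure; growth vs vehicle controls → % inhibition.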

[16] = NCI Yeast Anticancer Drug Screen. Data for the rad18 strain (AID 177); settings: S. cerevisiae rad18 mutant growth inhibition, stronger effect = higher value
Summary of the method: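 Readout: growth inhibition vs vehicle controls. Cells: genetically altered yeast strain, DNA repair defect.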

[17] = at 5.0 µM (retest, dose inferred, filed as 0.5)
[18] = at 50.0 µM (retest, dose inferred, filed as 5.0)

Measured: growth inhibition

CCC(=O)Nc1ccc(N=NN(C)C)cc1
active: [1]; at 33.0 µM 87% | [1]; at 100.0 µM 99% | [2]; at 100.0 µM 99% | [3]; at 100.0 µM 99% | [5]; at 50.0 µM 90.7% | [5]; at 100.0 µM 98% | [6]; [18] 95% | [6]; at 50.0 µM 75.2% | [6]; at 100.0 µM 99% | [7]; at 100.0 µM 99% | [9]; at 100.0 µM 97% | [11]; at 100.0 µM 90% | [12]; at 33.0 µM 73% | [12]; at 100.0 µM 100% | [13]; at 100.0 µM 99% | [14]; at 100.0 µM 99% | [16]; at 100.0 µM 99%
inactive: [1]; at 1.2 µM -9% | [1]; at 3.7 µM -12% | [1]; at 11.0 µM -13% | [2]; at 1.2 µM -1% | [2]; at 3.7 µM 2% | [2]; at 11.0 µM 3% | [2]; at 33.0 µM 47% | [3]; at 1.2 µM -10% | [3]; at 3.7 µM -30% | [3]; at 11.0 µM -21% | [3]; at 33.0 µM 65% | [4]; at 1.2 µM -2% | [4]; at 3.7 µM -9% | [4]; at 11.0 µM -5% | [4]; at 33.0 µM -9% | [4]; at 100.0 µM 45% | [5]; at 1.2 µM -61% | [5]; at 3.7 µM -23% | [5]; [17] -146% | [5]; at 11.0 µM -20% | [5]; at 33.0 µM 24% | [5]; [18] 45% | [6]; at 1.2 µM -5% | [6]; at 3.7 µM -5% | [6]; [17] -49% | [6]; at 11.0 µM -5% | [6]; at 33.0 µM 17% | [7]; at 1.2 µM -3% | [7]; at 3.7 µM -7% | [7]; at 11.0 µM -1% | [7]; at 33.0 µM 23% | [8]; [17] -65% | [8]; [18] 37% | [8]; at 50.0 µM 69.9% | [9]; at 1.2 µM -11% | [9]; at 3.7 µM -9% | [9]; at 11.0 µM -11% | [9]; at 33.0 µM 21% | [10]; [17] -56% | [10]; [18] 55% | [10]; at 50.0 µM 48.2% | [11]; at 1.2 µM -9% | [11]; at 3.7 µM -8% | [11]; [17] -70% | [11]; at 11.0 µM -13% | [11]; at 33.0 µM -11% | [11]; [18] 34% | [11]; at 50.0 µM 0.3% | [12]; at 1.2 µM 0% | [12]; at 3.7 µM 2% | [12]; at 11.0 µM 6% | [13]; at 1.2 µM -13% | [13]; at 3.7 µM -10% | [13]; at 11.0 µM -10% | [13]; at 33.0 µM 19% | [14]; at 1.2 µM -13% | [14]; at 3.7 µM -8% | [14]; at 11.0 µM 2% | [14]; at 33.0 µM 46% | [15]; [17] -150% | [15]; [18] 9% | [15]; at 50.0 µM 50.2% | [16]; at 1.2 µM -8% | [16]; at 3.7 µM -10% | [16]; at 11.0 µM -9% | [16]; at 33.0 µM 69%

COc1ccc2c(c1)CCCC(Br)C2=O (stereo unspecified)
inactive: [1]; at 1.2 µM 12% | [1]; at 3.7 µM 17% | [1]; at 11.0 µM 27% | [1]; at 33.0 µM 64% | [2]; at 1.2 µM 14% | [2]; at 3.7 µM 0% | [2]; at 11.0 µM 17% | [2]; at 33.0 µM 51% | [3]; at 1.2 µM 5% | [3]; at 3.7 µM 28% | [3]; at 11.0 µM 30% | [3]; at 33.0 µM 67% | [4]; at 1.2 µM 26% | [4]; at 3.7 µM 23% | [4]; at 11.0 µM 36% | [5]; at 1.2 µM 30% | [5]; at 3.7 µM 28% | [5]; [17] 11% | [5]; at 11.0 µM 31% | [5]; [18] 48% | [5]; at 50.0 µM 37.4% | [6]; at 1.2 µM 38% | [6]; at 3.7 µM 41% | [6]; [17] -13% | [6]; at 11.0 µM 54% | [7]; at 1.2 µM 3% | [7]; at 3.7 µM 2% | [7]; at 11.0 µM 14% | [7]; at 33.0 µM 64% | [8]; [17] 17% | [9]; at 1.2 µM 1% | [9]; at 3.7 µM 11% | [9]; at 11.0 µM -9% | [9]; at 33.0 µM 45% | [10]; [17] 39% | [10]; [18] 59% | [10]; at 50.0 µM 34.3% | [11]; at 1.2 µM -7% | [11]; at 3.7 µM -10% | [11]; [17] -12% | [11]; at 11.0 µM -4% | [11]; at 33.0 µM 50% | [12]; at 1.2 µM -41% | [12]; at 3.7 µM -53% | [12]; at 11.0 µM -22% | [12]; at 33.0 µM 60% | [13]; at 1.2 µM 26% | [13]; at 3.7 µM 23% | [13]; at 11.0 µM 36% | [14]; at 1.2 µM 34% | [14]; at 3.7 µM 43% | [14]; at 11.0 µM 35% | [15]; [17] 6% | [16]; at 1.2 µM 32% | [16]; at 3.7 µM 45% | [16]; at 11.0 µM 54%
active: [1]; at 100.0 µM 98% | [2]; at 100.0 µM 98% | [3]; at 100.0 µM 97% | [4]; at 33.0 µM 78% | [4]; at 100.0 µM 98% | [5]; at 33.0 µM 70% | [5]; at 100.0 µM 98% | [6]; at 33.0 µM 71% | [6]; [18] 78% | [6]; at 50.0 µM 86.2% | [6]; at 100.0 µM 97% | [7]; at 100.0 µM 98% | [8]; [18] 90% | [8]; at 50.0 µM 88.3% | [9]; at 100.0 µM 96% | [11]; [18] 97% | [11]; at 50.0 µM 90.1% | [11]; at 100.0 µM 97% | [12]; at 100.0 µM 98% | [13]; at 33.0 µM 78% | [13]; at 100.0 µM 98% | [14]; at 33.0 µM 74% | [14]; at 100.0 µM 99% | [15]; [18] 73% | [15]; at 50.0 µM 92.4% | [16]; at 33.0 µM 87% | [16]; at 100.0 µM 99%

Cc1cccc2c(Cl)c3cccc(C)c3nc12
active: [5]; [18] 75% | [5]; at 50.0 µM 75%
inactive: [1]; at 1.2 µM 1% | [1]; at 3.7 µM -1% | [1]; at 11.0 µM 8% | [1]; at 33.0 µM 42% | [1]; at 100.0 µM 65% | [2]; at 1.2 µM -2% | [2]; at 3.7 µM -3% | [2]; at 11.0 µM -1% | [2]; at 33.0 µM -1% | [2]; at 100.0 µM 2% | [3]; at 1.2 µM 2% | [3]; at 3.7 µM 5% | [3]; at 11.0 µM 26% | [3]; at 33.0 µM 64% | [3]; at 100.0 µM 61% | [4]; at 1.2 µM -4% | [4]; at 3.7 µM 1% | [4]; at 11.0 µM -7% | [4]; at 33.0 µM 0% | [4]; at 100.0 µM -10% | [5]; at 1.2 µM 1% | [5]; at 3.7 µM 10% | [5]; [17] 13% | [5]; at 11.0 µM 21% | [5]; at 33.0 µM 44% | [5]; at 100.0 µM 62% | [6]; at 1.2 µM -10% | [6]; at 3.7 µM -13% | [6]; [17] 7% | [6]; at 11.0 µM -10% | [6]; at 33.0 µM 1% | [6]; [18] 25% | [6]; at 50.0 µM -15.9% | [6]; at 100.0 µM 6% | [7]; at 1.2 µM -2% | [7]; at 3.7 µM 11% | [7]; at 11.0 µM 4% | [7]; at 33.0 µM 13% | [7]; at 100.0 µM 12% | [8]; [17] -6% | [8]; [18] 58% | [8]; at 50.0 µM -15.8% | [9]; at 1.2 µM -5% | [9]; at 3.7 µM -5% | [9]; at 11.0 µM -7% | [9]; at 33.0 µM -7% | [9]; at 100.0 µM -3% | [10]; [17] -33% | [10]; [18] 10% | [10]; at 50.0 µM 1.65% | [11]; at 1.2 µM -8% | [11]; at 3.7 µM 6% | [11]; [17] 0% | [11]; at 11.0 µM 2% | [11]; at 33.0 µM 1% | [11]; [18] 18% | [11]; at 50.0 µM -28.9% | [11]; at 100.0 µM -17%
